Several values for one entry are separate records, joined by “and”; a condition that tells them apart may be missing. Equal entries are not always repeated. Compounds without any hit were thinned out: in the full panel of roughly 83,000, 20% have a hit.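 How to read the values: 0–100, growth inhibition (40 = 60% inhibited); 0, no net growth; -100 to 0, cell death (-40 = 40% of starting cells died; -100 = all dead).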 Activity calls are given as the source filed them. Where a SMILES comes first, the peptide text is derived from it.

The assay deals with RPMI-8226 leukemia. The experiment in a line: NCI-60 one-dose screen, 48 h (100 = growth as untreated, 0 = no growth, -100 = all killed). To be noted: 10 µM unless noted. The procedure: Growth inhibition of the RPMI-8226 human tumor cell line is measured as a screen for anti-cancer activity. Cells are grown in 96 well plates and exposed to the test compound for 48 hours. Compounds are tested at a single concentration, which is 10^-5 M for most compounds. The reported endpoint is percent growth (GI% or GIPRCNT), where numbers from 0 - 100% represent growth inhibition, and numbers from -100% - 0 represent cell death. For example, a value of 40 represents 60% growth inhibition. A value of 0 means no net growth occurred over the course of the experiment. A value of -40 indicates 40% of cells at the beginning of the experiment died by the end of the experiment. A value of -100 means all cells are dead at the end of the experiment.
NCI-60 Human Tumor Cell Lines Screen was performed using the standard one-dose NCI protocol, which is described in more detail at https://dtp.cancer.gov/discovery_development/nci-60/default.htm.
Compounds with GIPRCNT values below 10 were considered active. Activity score was based on GIPRCNT using the following formula: […]
Score is 0 for GIPRCNT values of 100 or above, 50 for GIPRCNT values of 0, and 100 for GIPRCNT values of -100.
On to `COc1ccc(N/C=C/C2=[N+](C)c3ccccc3C2(C)C)c(OC)c1`, for which the growth was 81.6% (inactive).

For the molecule `CC(=O)NCC(=O)c1ccc([N+](=O)[O-])cc1`, the growth was 104% (inactive).

For the molecule `O=C1OC(c2ccccc2)=N/C1=C\c1ccccc1`, the growth is 102% (inactive).

Take `NC(Cc1c[nH]c2ccccc12)C(=O)O` (stereo not given): the growth is 86.6% (inactive) and 103% (inactive).

Consider `O=C(O)CCCl`, for which the growth was 101% (inactive).

For `CC(C)NC(=O)N/C=C(\C#N)C(N)=O`, the growth was 116% (inactive).

For `Cl`, the growth is 115% (inactive).

As to `Nc1ncnc2c1ncn2C1OC(COP(=O)(O)O)C(O)C1O` (stereo not given), the growth is 106% (inactive).

As for `CC(C)C(C)(C)c1ccc(O)cc1`, the growth is 105% (inactive).

For `COc1ccc(Nc2ccc3ccccc3c2)cc1`, the growth was 66.5% (inactive).

As for `O=C1OC(C(O)C(O)CO)C(O)=C1O` (stereo not given), the growth was 98.1% (inactive) and 105% (inactive).

With `CCCCCCCCCCNC(=O)CI`, the growth was -37.1% (active).

On to `c1ccc2c(c1)OC1OC2Oc2ccccc21`, for which the growth was 106% (inactive).

For the molecule `CCCCCCCCCCCCCCCCC(C(=O)O)C(O)(CC(=O)O)C(=O)O` (stereo not given), the growth is 104% (inactive) and -25.5% (active).

As for `OC1COC(OCc2ccccc2)C(O)C1O` (stereo not given), the growth is 103% (inactive).

On to `Fc1ccc([I+]c2ccc(F)cc2)cc1`, for which the growth was 41.7% (inactive).

Take `CC1CCC2(OC1)OC1CC3C4CC=C5CC(O)CCC5(C)C4CCC3(C)C1C2C` (stereo not given): the growth was 71.4% (inactive).

Take `O=C1CSC2=NCCN12`: the growth is 101% (inactive) and 90.7% (inactive).

Take `NC1CCC(C(=O)O)CC1` (stereo not given): the growth is 93.2% (inactive) and 75.8% (inactive).

Regarding `CN(C)c1ccc(/C=C\C(=O)c2ccccc2)cc1`, the growth was 72.7% (inactive) and 76.8% (inactive) and 69.6% (inactive).

`C#CCOC(=O)Nc1ccccc1`: the growth was 105% (inactive).

As for `CC(C)NCC(O)c1ccc(O)c(O)c1` (stereo not given), the growth is 96.6% (inactive) and 99.6% (inactive).

For the molecule `N#CC(C#N)N=Nc1cc(Cl)ccc1Cl`, the growth was 95.2% (inactive).

As to `Nc1nc(N)c2[nH]cnc2n1`, the growth was 64.3% (inactive).

In the case of `OCCN1CCCCCCC1`, the growth was 108% (inactive).

For the molecule `CN(C)CC1CCCCCC(CN(C)C)C1=O` (stereo not given), the growth was 13.1% (inactive).

Consider `O=C(CO)C(O)C(O)C(O)C(O)CO` (stereo not given), for which the growth is 107% (inactive) and 100% (inactive).

Regarding `Nc1cc(N)c(N)cc1N`, the growth was 89.7% (inactive).

Regarding `Cc1ccc(=O)[nH]n1`, the growth was 108% (inactive).

Turning to `CC1CCC(C(C)C)C(NNC(N)=O)C1` (stereo not given), the growth was 98.5% (inactive).

In the case of `OCC1OC(O)C(O)C(O)C1O` (stereo not given), the growth was 110% (inactive).

For `CCCCCCCCCCCCCCCc1ccc(N)c(OC2OC(CO)C(O)C(O)C2O)c1` (stereo not given), the growth was 28.7% (inactive).

For `CCOC(=O)c1c(C)cc(=O)oc1C`, the growth is 97.9% (inactive).

Regarding `NN1CCOC(c2ccccc2)C1` (stereo not given), the growth was 97.8% (inactive).

Turning to `Brc1ccc(SSc2ccc(Br)cc2)cc1`, the growth was 35.6% (inactive).

`NC(Cc1ccccc1)C(=O)NC(Cc1ccccc1)C(=O)O` (stereo not drawn) (H-Phe-Phe-OH; configuration not given here): the growth was 112% (inactive) and 101% (inactive).

With `Cc1ccc(S(=O)(=O)c2ccccc2)cc1`, the growth is 49% (inactive).

For the molecule `CC(=O)Nc1ccc(S(N)(=O)=O)cc1`, the growth was 95.6% (inactive) and 111% (inactive).

On to `O=C(O)/C=C\C(=O)Nc1cccc2ccccc12`, for which the growth was 81.8% (inactive) and 95.4% (inactive).

Turning to `COc1ccc2cc1Oc1ccc(cc1)C[C@H]1c3cc(c(OC)cc3CCN1C)Oc1c(OC)c(OC)cc3c1[C@H](C2)N(C)CC3`, the growth is -31.2% (active).

For the origin of these results see PubChem BioAssay (NCI).
